From PubChem BioAssay (NCI)
About 83,000 compounds went through this panel and 20% of them were active in at least one assay; those are over-represented in the sample as a whole.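 For each line, cells grew in 96-well plates with the test compound present at a single concentration for 48 hours.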 A number with no mark means an inactive call. Calls of active or inactive are those of the source. Rule for the calls: active = growth percent below 10; inactive = the rest.

Columns and labels:
Test in all cases: NCI-60 one-dose screen, 48 h (100 = growth as untreated, 0 = no growth, -100 = all killed)
HCT-15 colon = details: 10 µM unless noted
SNB-75 CNS = details: 10 µM unless noted
SNB-19 CNS = details: 10 µM unless noted
U251 CNS = details: 10 µM unless noted
PC-3 prostate = details: 10 µM unless noted
SK-MEL-5 melanoma = details: 10 µM unless noted
UACC-62 melanoma = details: 10 µM unless noted
LOX IMVI melanoma = details: 10 µM unless noted
SK-MEL-28 melanoma = details: 10 µM unless noted
SK-MEL-2 melanoma = details: 10 µM unless noted
EKVX NSCLC = details: 10 µM unless noted
SN12C renal = details: 10 µM unless noted
UO-31 renal = details: 10 µM unless noted
TK-10 renal = details: 10 µM unless noted
ACHN renal = details: 10 µM unless noted
A498 renal = details: 10 µM unless noted
CCRF-CEM leukemia = details: 10 µM unless noted
MOLT-4 leukemia = details: 10 µM unless noted
CAKI-1 renal = details: 10 µM

Compound: O=C(N/N=C/c1ccccc1O)c1ccccc1O
- growth (HCT-15 colon): 30.1%
- growth (SNB-75 CNS): 78.3%
- growth (SNB-19 CNS): 51.7%
- growth (U251 CNS): 36.2%
- growth (PC-3 prostate): 39.6%
- growth (SK-MEL-5 melanoma): 10.6%
- growth (UACC-62 melanoma): 24%
- growth (LOX IMVI melanoma): 12.8%
- growth (SK-MEL-28 melanoma): 46.9%
- growth (SK-MEL-2 melanoma): 61.1%
- growth (EKVX NSCLC): 37.5%
- growth (SN12C renal): 41%
- growth (UO-31 renal): 3.31% (active)
- growth (TK-10 renal): 42.4%
- growth (ACHN renal): 16.7%
- growth (A498 renal): 99.6%
- growth (CCRF-CEM leukemia): 12.7%
- growth (MOLT-4 leukemia): 19.3%

Compound: COc1cc(NC(C)CCCN2C(=O)c3ccccc3C2=O)c2nccc(C)c2c1OC (stereo not given)
- growth (HCT-15 colon): 102%
- growth (SNB-75 CNS): 102%
- growth (SNB-19 CNS): 109%
- growth (U251 CNS): 101%
- growth (PC-3 prostate): 58.6%
- growth (SK-MEL-5 melanoma): 69.5%
- growth (UACC-62 melanoma): 84%
- growth (LOX IMVI melanoma): 82.8%
- growth (SK-MEL-28 melanoma): 113%
- growth (SK-MEL-2 melanoma): 87.6%
- growth (EKVX NSCLC): 98.4%
- growth (SN12C renal): 126%
- growth (UO-31 renal): 80.9%
- growth (TK-10 renal): 122%
- growth (ACHN renal): 110%
- growth (A498 renal): 92.9%
- growth (CCRF-CEM leukemia): -14.2% (active)
- growth (MOLT-4 leukemia): -44.2% (active)

Compound: CCN(CC)C(=O)C1CCN(C(=O)c2ccccc2)CC1
- growth (HCT-15 colon): 104%
- growth (SNB-75 CNS): 94%
- growth (SNB-19 CNS): 100%
- growth (U251 CNS): 101%
- growth (PC-3 prostate): 96.9%
- growth (SK-MEL-5 melanoma): 101%
- growth (UACC-62 melanoma): 97.2%
- growth (LOX IMVI melanoma): 96.7%
- growth (SK-MEL-28 melanoma): 107%
- growth (SK-MEL-2 melanoma): 98.3%
- growth (EKVX NSCLC): 101%
- growth (SN12C renal): 101%
- growth (UO-31 renal): 89.2%
- growth (TK-10 renal): 87.1%
- growth (A498 renal): 85.7%
- growth (CCRF-CEM leukemia): 80.9%
- growth (MOLT-4 leukemia): 92.2%

Compound: O=C(C[n+]1cccc(Br)c1)c1ccc2c(c1)CCCC2
- growth (HCT-15 colon): 99.4%
- growth (SNB-75 CNS): 101%
- growth (SNB-19 CNS): 108%
- growth (U251 CNS): 102%
- growth (PC-3 prostate): 94.3%
- growth (SK-MEL-5 melanoma): 99.2%
- growth (UACC-62 melanoma): 104%
- growth (LOX IMVI melanoma): 97.1%
- growth (SK-MEL-28 melanoma): 105%
- growth (SK-MEL-2 melanoma): 102%
- growth (EKVX NSCLC): 94.8%
- growth (SN12C renal): 104%
- growth (UO-31 renal): 90.1%
- growth (TK-10 renal): 105%
- growth (ACHN renal): 108%
- growth (A498 renal): 106%
- growth (CCRF-CEM leukemia): 102%

Compound: CC(C)C1(C(C)C)NC(=O)NC1=O
- growth (HCT-15 colon): 110%
- growth (SNB-75 CNS): 94.5%
- growth (SNB-19 CNS): 101%
- growth (U251 CNS): 103%
- growth (PC-3 prostate): 93.3%
- growth (SK-MEL-5 melanoma): 91.5%
- growth (UACC-62 melanoma): 106%
- growth (LOX IMVI melanoma): 102%
- growth (SK-MEL-28 melanoma): 95.9%
- growth (SK-MEL-2 melanoma): 108%
- growth (EKVX NSCLC): 92.7%
- growth (SN12C renal): 99%
- growth (UO-31 renal): 78.4%
- growth (ACHN renal): 106%
- growth (CAKI-1 renal): 88.9%
- growth (A498 renal): 93.8%
- growth (CCRF-CEM leukemia): 93.7%
- growth (MOLT-4 leukemia): 97.6%

Compound: CCN(CC)c1ccc(C2CC(c3cc(OC)c(OC)c(OC)c3)=NN2)cc1 (stereo not given)
- growth (HCT-15 colon): 36.1%
- growth (SNB-75 CNS): 18.7%
- growth (SNB-19 CNS): 14%
- growth (U251 CNS): 33%
- growth (PC-3 prostate): 26.3%
- growth (SK-MEL-5 melanoma): -26.4% (active)
- growth (UACC-62 melanoma): 48.5%
- growth (LOX IMVI melanoma): 40.5%
- growth (SK-MEL-28 melanoma): 64.8%
- growth (SK-MEL-2 melanoma): 27.6%
- growth (EKVX NSCLC): 27.6%
- growth (SN12C renal): 47.2%
- growth (UO-31 renal): 36.5%
- growth (TK-10 renal): 77.8%
- growth (ACHN renal): 75.3%
- growth (A498 renal): -2.94% (active)
- growth (MOLT-4 leukemia): 7.4% (active)

Compound: CCCCC(=O)Nc1nc2ccc(SCCC)cc2s1
- growth (HCT-15 colon): 43.6%
- growth (SNB-75 CNS): 33.2%
- growth (SNB-19 CNS): 64.4%
- growth (U251 CNS): 39.9%
- growth (PC-3 prostate): 47.8%
- growth (SK-MEL-5 melanoma): 42.7%
- growth (UACC-62 melanoma): 43.3%
- growth (LOX IMVI melanoma): 43.2%
- growth (SK-MEL-28 melanoma): 64.8%
- growth (SK-MEL-2 melanoma): 50.1%
- growth (EKVX NSCLC): 59.7%
- growth (SN12C renal): 50.1%
- growth (UO-31 renal): 37.5%
- growth (ACHN renal): 75.1%
- growth (A498 renal): 9.34% (active)
- growth (CCRF-CEM leukemia): 44%
- growth (MOLT-4 leukemia): 29.8%

Compound: COc1ccc(Cl)cc1NC(=O)c1cc2c([nH]1)-c1nc(NC(=O)C(C)C)sc1CC2
- growth (HCT-15 colon): 95.4%
- growth (SNB-75 CNS): 92.2%
- growth (SNB-19 CNS): 110%
- growth (U251 CNS): 96.5%
- growth (PC-3 prostate): 87.6%
- growth (SK-MEL-5 melanoma): 77.6%
- growth (UACC-62 melanoma): 91.7%
- growth (LOX IMVI melanoma): 95%
- growth (SK-MEL-28 melanoma): 112%
- growth (SK-MEL-2 melanoma): 84.6%
- growth (EKVX NSCLC): 82.1%
- growth (SN12C renal): 99.2%
- growth (UO-31 renal): 51.9%
- growth (TK-10 renal): 85.8%
- growth (A498 renal): 112%
- growth (CCRF-CEM leukemia): 93.4%
- growth (MOLT-4 leukemia): 86%

Compound: CCCCCCCCCCCCCCCCCCNCc1ccc(Cl)cc1
- growth (HCT-15 colon): -87.1% (active)
- growth (SNB-75 CNS): -60.9% (active)
- growth (SNB-19 CNS): -67.6% (active)
- growth (U251 CNS): -84.8% (active)
- growth (PC-3 prostate): -89.3% (active)
- growth (SK-MEL-5 melanoma): 11.8%
- growth (LOX IMVI melanoma): -74.6% (active)
- growth (SK-MEL-28 melanoma): 27.2%
- growth (SK-MEL-2 melanoma): -73.3% (active)
- growth (EKVX NSCLC): -30.2% (active)
- growth (SN12C renal): -60.8% (active)
- growth (UO-31 renal): -78.6% (active)
- growth (TK-10 renal): -65.1% (active)
- growth (A498 renal): -75.8% (active)
- growth (CCRF-CEM leukemia): -45.9% (active)
- growth (MOLT-4 leukemia): -62.1% (active)
